The structures appear in SMILES notation. Where a name gives a salt, the structure may show the parent alone.

The test system of one experiment is 24.0 GACCACAGCCCCCAGCAGGGGAGGCCCCCAGCAGGGGAGGCCCACACCTGCCCCAGCACCT
The experiment is described as follows: fraction of edited reads among all mapped reads; higher = more Cas9 editing. As to conditions: mESC; 2uM; 72 h treatment, harvest day 5.
Take `CC(=O)O/N=C1\C(=O)N(Cc2cc(Cl)ccc2Cl)c2ccc(Cl)cc21`: the “fraction of edited reads among all mapped reads” value stood at 0.0521.
Same read-out and setting: next, `Cc1cc(C)nc(SCC(=O)Nc2ncc(Cc3cccc4ccccc34)s2)n1`: 0.0587; `Nc1cc(F)ccc1NC(=O)c1ccc(CNC(=O)/C=C/c2cccnc2)cc1` [Tucidinostat (Chidamide)]: 0.0463; `CCCCOc1c(C(=O)c2c(F)cc(C)cc2F)c[nH]c2nncc1-2`: 0.0449.

In another experiment the test system is 6.0 (DMSO control at this site: 1-bp insertion 0.296, MH deletion 0.491, edited 0.076) ACGATTGGCCCCCACAAAGCGGACCAGCCAGCGTGCTAGGGAATAAGGCCAACTTGCACCC
The experiment is described as above. The settings on record: mESC; 2uM; 72 h treatment, harvest day 5.
For the molecule `Cc1cccc(CC(=O)N2CCc3c2ccc(-c2cn(C)c4ncnc(N)c24)c3F)n1`, the “fraction of edited reads among all mapped reads” value turned out to be 0.114.
Same read-out and setting: next, `Cc1ccc(C(=O)NCCCCCC(=O)Nc2ccccc2N)cc1`: 0.0825; `CC(=O)O/N=C1\C(=O)N(Cc2cc(Cl)ccc2Cl)c2ccc(Cl)cc21`: 0.0813; `O=C1Cc2c([nH]c3ccc(Br)cc23)-c2ccccc2N1` [Kenpaullone]: 0.165.
Still for that read-out and setting: next, `CC(C)(C#N)c1ccc(N2C(=O)OCc3cnc4ccc(-c5cnc6ccccc6c5)cc4c32)cc1`: 0.0904; `CCc1c2c(nc3ccc(OC(=O)N4CCC(N5CCCCC5)CC4)cc13)-c1cc3c(c(=O)n1C2)COC(=O)[C@]3(O)CC` [Irinotecan HCl Trihydrate]: 0.104; `O=C(c1cccc(Cl)c1F)N1CCN(Cc2cccc(Nc3nccs3)n2)CC1`: 0.0584.
Still for that read-out and setting: in the case of `C[C@@H]1CN(CC(=O)Nc2ccc3c(c2)Cc2cccc(-c4cc(=O)cc(N5CCOCC5)o4)c2S3)C[C@H](C)O1` it was 0.0449; in that of `COc1ccccc1-c1cc(Nc2cccc(CS(N)(=O)=O)c2)ncn1`, 0.0957; in that of `Nc1ncnc2c1c(-c1cnc3[nH]ccc3c1)nn2C1CCCC1`, 0.0596.
As to `CNc1ccc([N+](=O)[O-])c(Nc2ccc3[nH]ncc3c2)n1`, the “fraction of edited reads among all mapped reads” value was found to be 0.1.
Still for that read-out and setting: next, `Cc1cc(C)nc(SCC(=O)Nc2ncc(Cc3cccc4ccccc34)s2)n1`: 0.13; `CO[C@H]1/C=C/O[C@@]2(C)Oc3c(C)c(O)c4c(O)c(c(/C=N/N5CCN(C6CCCC6)CC5)c(O)c4c3C2=O)NC(=O)/C(C)=C\C=C\[C@H](C)[C@H](O)[C@@H](C)[C@@H](O)[C@@H](C)[C@H](OC(C)=O)[C@@H]1C` [Rifapentine]: 0.14; `Nc1nc2[nH]cc(CCc3ccc(C(=O)N[C@@H](CCC(=O)O)C(=O)O)cc3)c2c(=O)[nH]1` [Pemetrexed]: 0.0705.
`CCn1c(=O)c(-c2ccc(Cl)cc2Cl)cc2cnc(Nc3ccc(N4CCNCC4)c(F)c3)nc21`: the “fraction of edited reads among all mapped reads” value was found to be 0.0726.
Same read-out and setting: next, `Nc1cc(F)ccc1NC(=O)c1ccc(CNC(=O)/C=C/c2cccnc2)cc1` [Tucidinostat (Chidamide)]: 0.0652; `CCN1CCN(CC(=O)Nc2ccc(-c3cccc4c(=O)cc(N5CCOCC5)oc34)c3sc4ccccc4c23)CC1`: 0.0396.
On the same count and under the same terms, in the case of `S=c1nc[nH]c2nc[nH]c12` [6-Mercaptopurine (6-MP) Monohydrate] it was 0.0627.
Still for that read-out and setting: next, `CCCCOc1c(C(=O)c2c(F)cc(C)cc2F)c[nH]c2nncc1-2`: 0.0886; `S=c1[nH]cnc2nc[nH]c12` [Mercaptopurine (6-MP)]: 0.0919; `O=c1cc(N2CCOCC2)oc2c(-c3ccc4c(c3)OCCO4)csc12`: 0.0488.
With `NC(=O)c1ccc2nc(-c3ccc(Oc4ccc(Cl)cc4)cc3)[nH]c2c1` [Chk 2 inhibitor II (BML-277)], the “fraction of edited reads among all mapped reads” value was determined as 0.092.
On to `O=c1c(-c2ccc(O)cc2)coc2cc(O)cc(O)c12` [Genistein], for which the “fraction of edited reads among all mapped reads” value was 0.113.

A further experiment concerns 24.0 GACCACAGCCCCCAGCAGGGGAGGCCCCCAGCAGGGGAGGCCCACACCTGCCCCAGCACCT
Put plainly: fraction of microhomology deletions among edited reads; higher = more MH deletions. As to conditions: mESC; 2uM; 72 h treatment, harvest day 5.
Turning to `CC(=O)O/N=C1\C(=O)N(Cc2cc(Cl)ccc2Cl)c2ccc(Cl)cc21`, the “fraction of microhomology deletions among edited reads” value was 0.696.
On the same count and under the same terms, in the case of `Cc1cc(C)nc(SCC(=O)Nc2ncc(Cc3cccc4ccccc34)s2)n1` it was 0.552; in that of `Nc1cc(F)ccc1NC(=O)c1ccc(CNC(=O)/C=C/c2cccnc2)cc1` [Tucidinostat (Chidamide)], 0.571; in that of `CCCCOc1c(C(=O)c2c(F)cc(C)cc2F)c[nH]c2nncc1-2`, 0.705.

The next experiment concerns 6.0 (DMSO control at this site: 1-bp insertion 0.296, MH deletion 0.491, edited 0.076) ACGATTGGCCCCCACAAAGCGGACCAGCCAGCGTGCTAGGGAATAAGGCCAACTTGCACCC
The description is as above. As to conditions: mESC; 2uM; 72 h treatment, harvest day 5.
With `Cc1cccc(CC(=O)N2CCc3c2ccc(-c2cn(C)c4ncnc(N)c24)c3F)n1`, the “fraction of microhomology deletions among edited reads” value came out at 0.501.
On the same count and under the same terms, next, `CC(=O)O/N=C1\C(=O)N(Cc2cc(Cl)ccc2Cl)c2ccc(Cl)cc21`: 0.51.
Still for that read-out and setting: next, `O=C1Cc2c([nH]c3ccc(Br)cc23)-c2ccccc2N1` [Kenpaullone]: 0.526; `CC(C)(C#N)c1ccc(N2C(=O)OCc3cnc4ccc(-c5cnc6ccccc6c5)cc4c32)cc1`: 0.53; `CCc1c2c(nc3ccc(OC(=O)N4CCC(N5CCCCC5)CC4)cc13)-c1cc3c(c(=O)n1C2)COC(=O)[C@]3(O)CC` [Irinotecan HCl Trihydrate]: 0.571.
The same measure, in the same setting: next, `O=C(c1cccc(Cl)c1F)N1CCN(Cc2cccc(Nc3nccs3)n2)CC1`: 0.559.
Consider `C[C@@H]1CN(CC(=O)Nc2ccc3c(c2)Cc2cccc(-c4cc(=O)cc(N5CCOCC5)o4)c2S3)C[C@H](C)O1`, for which the “fraction of microhomology deletions among edited reads” value stood at 0.331.
The same measure, in the same setting: in the case of `COc1ccccc1-c1cc(Nc2cccc(CS(N)(=O)=O)c2)ncn1` it was 0.494.
As for `Nc1ncnc2c1c(-c1cnc3[nH]ccc3c1)nn2C1CCCC1`, the “fraction of microhomology deletions among edited reads” value turned out to be 0.403.
On the same count and under the same terms, in the case of `CNc1ccc([N+](=O)[O-])c(Nc2ccc3[nH]ncc3c2)n1` it was 0.551; in that of `Cc1cc(C)nc(SCC(=O)Nc2ncc(Cc3cccc4ccccc34)s2)n1`, 0.498; in that of `CO[C@H]1/C=C/O[C@@]2(C)Oc3c(C)c(O)c4c(O)c(c(/C=N/N5CCN(C6CCCC6)CC5)c(O)c4c3C2=O)NC(=O)/C(C)=C\C=C\[C@H](C)[C@H](O)[C@@H](C)[C@@H](O)[C@@H](C)[C@H](OC(C)=O)[C@@H]1C` [Rifapentine], 0.538.
The same measure, in the same setting: next, `Nc1nc2[nH]cc(CCc3ccc(C(=O)N[C@@H](CCC(=O)O)C(=O)O)cc3)c2c(=O)[nH]1` [Pemetrexed]: 0.608.
The same measure, in the same setting: next, `CCn1c(=O)c(-c2ccc(Cl)cc2Cl)cc2cnc(Nc3ccc(N4CCNCC4)c(F)c3)nc21`: 0.477; `Nc1cc(F)ccc1NC(=O)c1ccc(CNC(=O)/C=C/c2cccnc2)cc1` [Tucidinostat (Chidamide)]: 0.502; `CCN1CCN(CC(=O)Nc2ccc(-c3cccc4c(=O)cc(N5CCOCC5)oc34)c3sc4ccccc4c23)CC1`: 0.588.
For `S=c1nc[nH]c2nc[nH]c12` [6-Mercaptopurine (6-MP) Monohydrate], the “fraction of microhomology deletions among edited reads” value amounted to 0.429.
Still for that read-out and setting: next, `CCCCOc1c(C(=O)c2c(F)cc(C)cc2F)c[nH]c2nncc1-2`: 0.523.
Still for that read-out and setting: in the case of `S=c1[nH]cnc2nc[nH]c12` [Mercaptopurine (6-MP)] it was 0.519; in that of `O=c1cc(N2CCOCC2)oc2c(-c3ccc4c(c3)OCCO4)csc12`, 0.568.
The same measure, in the same setting: next, `NC(=O)c1ccc2nc(-c3ccc(Oc4ccc(Cl)cc4)cc3)[nH]c2c1` [Chk 2 inhibitor II (BML-277)]: 0.515; `O=c1c(-c2ccc(O)cc2)coc2cc(O)cc(O)c12` [Genistein]: 0.529.

The values above are taken from the supplement of paper PMC8387472.
